The results in this text go back to PubChem BioAssay (NCI).

The structures appear in SMILES notation. Compounds without any hit were thinned out: in the full panel of roughly 83,000, 20% have a hit.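 Results are percent growth after 48 hours of single-concentration exposure. 100 means growth as in untreated cells, lower positive values show inhibition; negative values down to -100 show cell death.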 Unmarked numbers belong to inactive results. The source made the active and inactive calls. Rule for the calls: active = growth percent below 10; inactive = the rest.

Assay in all cases: NCI-60 one-dose screen, 48 h (100 = growth as untreated, 0 = no growth, -100 = all killed)
One assay has as its system HCT-15 colon. The conditions noted are these: 10 µM unless noted.
A further assay deals with HT29 colon. The conditions noted are these: 10 µM unless noted.
The subject of a further assay is SNB-75 CNS. To be noted: 10 µM unless noted.
The next assay relates to SNB-19 CNS. The conditions noted are these: 10 µM unless noted.
The test system of a further assay is U251 CNS. The conditions noted are these: 10 µM unless noted.
A further assay deals with PC-3 prostate. The conditions noted are these: 10 µM unless noted.
The next assay relates to SK-MEL-5 melanoma. To be noted: 10 µM unless noted.
Another assay relates to UACC-62 melanoma. The conditions noted are these: 10 µM unless noted.
The subject of another assay is SK-MEL-28 melanoma. The conditions noted are these: 10 µM unless noted.
For the next assay, the system named is SK-MEL-2 melanoma. To be noted: 10 µM unless noted.
In the next assay the test system is EKVX NSCLC. To be noted: 10 µM unless noted.
Another assay concerns SN12C renal. To be noted: 10 µM unless noted.
The subject of the next assay is UO-31 renal. To be noted: 10 µM unless noted.
The test system of another assay is TK-10 renal. To be noted: 10 µM unless noted.
The test system of another assay is ACHN renal. The conditions noted are these: 10 µM unless noted.
The test system of the next assay is CAKI-1 renal. The conditions noted are these: 10 µM unless noted.
The subject of a further assay is A498 renal. To be noted: 10 µM unless noted.
For a further assay, the system named is CCRF-CEM leukemia. To be noted: 10 µM unless noted.
In a further assay the test system is MOLT-4 leukemia. The conditions noted are these: 10 µM unless noted.
The subject of another assay is LOX IMVI melanoma. The conditions noted are these: 10 µM.

For the compound `N#Cc1cnn(C(=O)c2ccccc2Br)c1NC(=O)c1ccc(Br)cc1Cl`, the growth in the assay with HCT-15 colon is 101%; in the assay on HT29 colon, 104%; with SNB-75 CNS, 106%; with SNB-19 CNS, 97.2%; in the assay on U251 CNS, 93.3%; with PC-3 prostate, 103%. Further, the growth with SK-MEL-5 melanoma is 98.6%; in the assay with UACC-62 melanoma, 101%; in the assay with SK-MEL-28 melanoma it was 103%; in the assay with SK-MEL-2 melanoma, 111%; with EKVX NSCLC, 100%; in the assay with SN12C renal it was 104%. The growth in the assay on UO-31 renal was 85.9%; with TK-10 renal, 101%; in the assay on ACHN renal, 103%; in the assay on CAKI-1 renal, 94.5%; in the assay with A498 renal, 106%; in the assay with CCRF-CEM leukemia, 94.5%. In addition, the growth with MOLT-4 leukemia was 99.9%.
In the case of `COc1cc2c3c(n(CCCN4CCC[C@@H]4CO)c(=O)c2cc1OC)-c1cc2c(cc1C3=O)OCO2`, the growth is -90.9% (active) in the assay on HCT-15 colon; -95.2% (active) in the assay on HT29 colon; -83.4% (active) in the assay with SNB-75 CNS; -90.1% (active) in the assay on SNB-19 CNS; -95.1% (active) in the assay with U251 CNS; -17.8% (active) in the assay with PC-3 prostate. Besides, the growth in the assay with SK-MEL-5 melanoma is -90.8% (active); in the assay with UACC-62 melanoma, 11.7%; in the assay on LOX IMVI melanoma, -98.7% (active); in the assay with SK-MEL-28 melanoma, -92.1% (active); in the assay with SK-MEL-2 melanoma, 120%; in the assay on EKVX NSCLC, -70.6% (active). The growth in the assay with UO-31 renal was -92.5% (active); in the assay with TK-10 renal, 91.4%; in the assay with ACHN renal, -100% (active); in the assay with A498 renal, 93.8%; in the assay on MOLT-4 leukemia it was 5.36% (active).
In the case of `O=C(/C=C/c1cccc(OCc2ccc(F)cc2)c1)c1nc2ccccc2[nH]1`, the growth with HCT-15 colon was -58.4% (active); with HT29 colon, -46.1% (active); in the assay on SNB-75 CNS, 116%; in the assay with SNB-19 CNS, 68.4%; with U251 CNS, -70.9% (active); with PC-3 prostate, 15%. For the same compound, the growth is 65.5% in the assay on SK-MEL-5 melanoma; 72.6% in the assay on UACC-62 melanoma; 104% with SK-MEL-28 melanoma; 104% in the assay on SK-MEL-2 melanoma; 38% in the assay with EKVX NSCLC; 76.9% with SN12C renal. Also, the growth was 69.4% in the assay with UO-31 renal; 79% with TK-10 renal; 78.9% in the assay on ACHN renal; 67.3% with CAKI-1 renal; 112% with A498 renal; 6.9% (active) in the assay on CCRF-CEM leukemia. The growth in the assay with MOLT-4 leukemia was -11.2% (active).
With `N#Cc1c(-c2ccc(Br)cc2)nc2n[nH]c(-c3ccc(Br)cc3)c2c1-c1ccc(F)cc1`, the growth in the assay on HCT-15 colon is 98.6%; with HT29 colon, 87.9%; in the assay with SNB-75 CNS, 94.5%; with SNB-19 CNS, 102%; with U251 CNS it was 96.7%; in the assay on PC-3 prostate, 89%. In addition, the growth in the assay on SK-MEL-5 melanoma is 95.1%; in the assay on UACC-62 melanoma, 87%; in the assay on SK-MEL-28 melanoma, 102%; in the assay on SK-MEL-2 melanoma it was 109%; in the assay on EKVX NSCLC it was 70.7%; with SN12C renal, 85.2%. Further, the growth in the assay on UO-31 renal is 65.3%; in the assay with TK-10 renal it was 135%; with ACHN renal it was 91.2%; with CAKI-1 renal it was 70.1%; in the assay on A498 renal it was 163%; in the assay with CCRF-CEM leukemia it was 102%. Also, the growth with MOLT-4 leukemia was 74.9%.
In the case of `COc1ccc2nc(Nc3cccc(NC(=O)c4ccc(CN5CCCN(C)CC5)c(C(F)(F)F)c4)c3)ccc2c1`, the growth in the assay on HCT-15 colon is -64.7% (active); in the assay on HT29 colon, -69.7% (active); with SNB-75 CNS, -35.3% (active); with SNB-19 CNS, -76.4% (active); with U251 CNS it was 1.47% (active); in the assay with PC-3 prostate, -57% (active). The growth in the assay with SK-MEL-5 melanoma was -69.2% (active); in the assay with UACC-62 melanoma, -61.1% (active); with SK-MEL-28 melanoma, -74.9% (active); in the assay with SK-MEL-2 melanoma, -74.5% (active); in the assay with EKVX NSCLC it was -98.5% (active); in the assay with SN12C renal, -65.9% (active). The growth in the assay with UO-31 renal is -66.9% (active); in the assay with TK-10 renal it was -81.1% (active); in the assay on ACHN renal it was -91.5% (active); in the assay on CAKI-1 renal, -65.2% (active); in the assay on A498 renal, -53.3% (active); in the assay on CCRF-CEM leukemia it was -43.6% (active). In the assay on MOLT-4 leukemia, the growth was -4.91% (active).
On to `O=C(N=Nc1c(O)[nH]c2ccc(Cl)cc12)c1ccc2nc(-c3ccccc3)[nH]c2c1`, for which the growth in the assay on HCT-15 colon is 95.4%; in the assay with HT29 colon, 57.4%; in the assay on SNB-75 CNS it was 91.7%; with SNB-19 CNS, -52.5% (active); with U251 CNS, -71.3% (active); with PC-3 prostate, 51.1%. Moreover, the growth in the assay on SK-MEL-5 melanoma is 94.3%; with UACC-62 melanoma it was 21.7%; in the assay with SK-MEL-28 melanoma, 44.3%; in the assay with SK-MEL-2 melanoma, 43.4%; in the assay on EKVX NSCLC, 92.4%; with SN12C renal, 42%. For the same compound, the growth is 78.8% with UO-31 renal; 143% with TK-10 renal; 68.4% in the assay on ACHN renal; 89.3% in the assay with CAKI-1 renal; 137% in the assay with A498 renal; 41.7% with CCRF-CEM leukemia. Moreover, the growth with MOLT-4 leukemia is 27.3%.
Regarding `CSc1ccc(NC(=O)c2ccc3nnn(/C(C#N)=C/c4ccccn4)c3c2)cc1`, the growth in the assay on HCT-15 colon was -66.3% (active); in the assay with HT29 colon it was -89.2% (active); with SNB-75 CNS, 63.2%; in the assay on SNB-19 CNS, -73.1% (active); in the assay with U251 CNS, -81.6% (active); in the assay on PC-3 prostate, -20.1% (active). For the same compound, the growth in the assay with SK-MEL-5 melanoma was -99.7% (active); in the assay on UACC-62 melanoma, -65.9% (active); in the assay with SK-MEL-28 melanoma it was -72.6% (active); in the assay on SK-MEL-2 melanoma it was -96.3% (active); in the assay with EKVX NSCLC it was -99.6% (active); in the assay on SN12C renal, -99.9% (active). Moreover, the growth with UO-31 renal is -100% (active); in the assay on TK-10 renal, -98.5% (active); in the assay on ACHN renal it was -100% (active); in the assay on CAKI-1 renal, -93.5% (active); with A498 renal, 45.1%; in the assay on CCRF-CEM leukemia, 6.95% (active). In the assay with MOLT-4 leukemia, the growth was 6.04% (active).
On to `COc1ccc(NC(=O)Nc2ccc(OCc3ccc(F)cc3)cc2)cc1`, for which the growth was 91.1% in the assay on HCT-15 colon; 92.3% in the assay on HT29 colon; 63.6% in the assay on SNB-75 CNS; 46.9% in the assay on SNB-19 CNS; 34.8% with U251 CNS; 79.7% in the assay on PC-3 prostate. Moreover, the growth in the assay with SK-MEL-5 melanoma was 76.6%; with UACC-62 melanoma, 82.6%; in the assay with LOX IMVI melanoma, 26.6%; in the assay with SK-MEL-28 melanoma, 75.5%; in the assay with SK-MEL-2 melanoma, 96.8%; in the assay with SN12C renal it was 55.7%. Besides, the growth was 26.3% with UO-31 renal; 82.4% with TK-10 renal; 42.2% in the assay on ACHN renal; 66.6% in the assay on CAKI-1 renal; 80.3% in the assay on A498 renal; 83.7% in the assay with CCRF-CEM leukemia. Moreover, the growth with MOLT-4 leukemia was 94.8%.
